The test has as its system MDA-MB-468 breast. In words: NCI-60 one-dose screen, 48 h (100 = growth as untreated, 0 = no growth, -100 = all killed). Conditions: 10 µM unless noted.

The panel holds about 83,000 compounds, 20% with a hit somewhere; the sample as a whole holds those more often.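 Percent growth is the endpoint: 0 to 100 indicates growth inhibition (40 means 60% inhibition), 0 means no net growth, and negative values indicate cell death.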 A number with no mark means an inactive call. Calls of active or inactive are those of the source. How the source made its calls: active means growth percent below 10; inactive means the rest.

On to `N#CN1CC[C@H](C(=O)Nc2cc3cc(C(N)=O)ccc3cn2)C1`, for which the growth was -46.2% (active).

For the molecule `CCN(CC)CCCC(C)N/C(=C1\C(=O)NC(=O)\C1=C(/NC(C)CCCN(CC)CC)c1cccc(OC)c1)c1cccc(OC)c1` (stereo not given), the growth is -42.6% (active).

Regarding `CC1(C)CC[C@]23CC[C@]4(C)[C@H](CC[C@@H]5[C@@]6(C)CC[C@H](NCO)C(C)(C)[C@@H]6CC[C@]54C)[C@H]2[C@H]1OC3`, the growth was -56.6% (active).

For the molecule `COc1ccc(NC(=O)c2sc3nc4c(cc3c2N)C(O)CCC4)cc1` (stereo not given), the growth was 92.2%.

On to `CCC1CCCCN1C(=S)N/N=C(\C)c1ccccn1` (stereo not given), for which the growth was -2.96% (active).

On to `OC(c1cccc(OCc2ccccc2)c1)c1nnc(-c2ccccc2)o1` (stereo not given), for which the growth is 64.8%.

On to `CC(C)(C)OC(=O)N1C/C(=C\c2ccccc2)C(=O)/C(=C/c2ccccc2)C1`, for which the growth is 112%.

For the molecule `COC(=O)c1ccc2c(c1)nc(-c1ccc(Cl)cc1)n2-c1cc(C(C)(C)C)[nH]n1`, the growth was 37.4%.

Take `COC(=O)CCC/C=C\C[C@H]1C=CC(=O)/C1=C/C[C@@H](O)CCc1cccc(C(F)(F)F)c1`: the growth is -14.5% (active).

Take `CC(=O)OC(C(=O)O)c1ccccc1` (stereo not given): the growth was 104%.

As for `Cc1oc2c(C(=O)N/N=C\c3ccc(O)cc3O)c[nH]c2c1C`, the growth is -11.8% (active).

In the case of `O=C(NCCCNc1cc(-c2cn(-c3ccccc3)nc2-c2cccc(O)c2)ccn1)c1ccccc1`, the growth is -61% (active).

`O=C1/C(=C/c2ccc(F)cc2)COc2ccc(O)c(O)c21`: the growth was -2.42% (active).

As to `CCc1ccc(C2=C/C(=C/c3ccccc3)C(=O)N2CCc2ccc(S(N)(=O)=O)cc2)cc1`, the growth was 109%.

Turning to `CC1(C)OC2[C@@H](CNC(=O)NC(=O)NC(=O)CI)O[C@@H](n3cnc4c(NC(=O)Nc5ccccc5)ncnc43)[C@H]2O1` (stereo not given in full), the growth is 64%.

Regarding `O=c1ncc(-c2ccc(C(F)(F)F)cc2)c(NC2CCCCCC2)[nH]1`, the growth was 11.8%.

As to `Clc1nc2ccccc2nc1-c1nnc(C2CCCCC2)o1`, the growth was 7.71% (active).

Take `CCCCCCNC(=O)Oc1ccc(/C(=C(/C)c2ccc(Cl)cc2)c2ccc(OCCN3CCCC3)cc2)cc1`: the growth was 62.6%.

On to `COc1cc(C(=O)NNC(=O)c2ccc(NC(=O)CCl)cc2)cc(OC)c1OC`, for which the growth was 70.3%.

Turning to `Nc1ncnc2c1N=C(c1ccc(Br)cc1)CC(c1cccc(Nc3ccnc4cc(C(F)(F)F)ccc34)c1)N2` (stereo not given), the growth is 60.7%.

Consider `O=C1NC(=O)c2c1c1c3ccccc3ccc1c1[nH]c3ccccc3c21`, for which the growth was 7.32% (active).

For `Cc1ccc(Cc2cnc(NC(=O)/C(C#N)=C/c3ccc(-c4ccc(Cl)cc4)o3)s2)cc1`, the growth is 83.1%.

For the molecule `COc1c(N2CC3CCCNC3C2)c(F)cc2c(=O)c(C(=O)N/N=C/c3ccc(N(C)C)cc3)cn(C3CC3)c12` (stereo not given), the growth was 79%.

With `O=C(CSc1nc2ccc([N+](=O)[O-])cc2[nH]1)Nc1ccc(F)c(Cl)c1`, the growth is -14.9% (active).

Take `Cc1c(C(=O)C(SC(=S)N2CCOCC2)SC(=S)N2CCOCC2)nnn1-c1ccc([N+](=O)[O-])cc1`: the growth was 92.7%.

The values are drawn from PubChem BioAssay (NCI).
